From PubChem
Rows were chosen to be rich in hits. Some 4.2% of all compounds tested hit in one or more screens of this group.
V-ATPase pHluor = alters yeast V-ATPase proton transport. AID 504577. actives 0.37% (n = 350,000). S. cerevisiae, pHLuorin cytosolic pH fluorescence. response, % at 10 µM; in the data active means response mostly above about 7.3%, no sharp cut-off; inactive means mostly below about 5.4%; further: actives read high
tim23-1 inh = growth inhibitors of tim23-1 mutant yeast. S. cerevisiae tim23-1 growth, BacTiter-Glo luminescence, 24 h. inhibition, % at 20 µM. actives 1.3% (n = 330,000);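 active means growth inhibition of the mutant yeast at or above 50%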;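 further: temperature-sensitive mutant grown at 25 °C; plate controls were DMSO-treated mutant yeast for no effect and medium wells lacking yeast for full effect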
TIM10 inh = TIM10 yeast growth inhibition; inhibition, % at 10 µM; actives 1.4% (n = 330,000); S. cerevisiae TIM10 strain growth, BacTiter-Glo luminescence, 24 h;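 active means inhibition of 40% or more at the single tested concentration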;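 further: wild-type TIM10 isogenic control strain grown at permissive 25 °C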
NALP1 inh = blocks the NALP1 inflammasome reconstituted in yeast; AID 2071; S. cerevisiae NALP1/ASC/caspase-1 growth, X-gal OD620, 72 h; inhibition, % at 10 µM; actives 0.61% (n = 280,000); in the data active means inhibition mostly above about 24%, no sharp cut-off; inactive means mostly below about 32%
NLRP3 yeast inh = blocks the NALP3 inflammasome reconstituted in yeast. Yeast reconstituted NLRP3/ASC/caspase-1, beta-gal luminescence, 24 h. inhibition, % at 10 µM. actives 0.39% (n = 330,000);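 active means inhibition of 50% or more; inactive means inhibition below 50%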;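 further: plate controls were induced DMSO wells for no effect and uninduced yeast grown without galactose for full effect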
tim10-1 inh = tim10-1 yeast growth inhibition | S. cerevisiae tim10-1 ts strain growth, BacTiter-Glo, 24 h | inhibition, % at 20 µM | actives 2.2% (n = 330,000);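 active means inhibition of at least 40%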;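 further: mutant grown at 25 °C; 0% = DMSO wells with yeast and 100% = wells holding no yeast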
tim10 confirm = confirmation of TIM10 yeast growth inhibitors; inhibition, % at 10 µM; AID 463215; actives 63% (n = 4,600); S. cerevisiae tim10 strain growth, BacTiter-Glo luminescence, 24 h; shares compounds with TIM10 inh;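 active means inhibition of yeast growth at or above a set limit in either of two replicates at 10 µM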;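 further: this counterscreen used the strain with wild-type TIM10; 0% = yeast with DMSO and 100% = medium wells lacking yeast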
Numbers without * were called inactive; / = not tested or not shown.

SMILES | V-ATPase pHluor | tim23-1 inh | TIM10 inh | NALP1 inh | NLRP3 yeast inh | tim10-1 inh | tim10 confirm
CN(C)S(=O)(=O)Oc1ccc(C(=O)Nc2cccc(Cl)c2)cc1 | -4.5 | 47.2 | 47.1* | 11.0 | 15.1 | 25.3 | 45.2*
O=C(CCC1CCCCC1)Nc1ccc(C(=O)c2ccncc2)cc1 | -4.6 | 43.0 | 43.0* | -17.6 | 16.4 | 34.5 | 39.2*
Cc1cccc(NC(=O)CSCC(=O)NCc2ccco2)c1 | -0.1 | -1.3 | 9.5 | 8.1 | 7.3 | 5.7 | /
CNC(=O)c1ccc(Nc2nc(-c3ccccc3)nc3ccccc23)cc1 | -0.5 | 30.3 | 40.0* | 22.4 | 9.4 | 29.7 | 28.0
CC(C)(C)OC(=O)N1CCCC(C(=O)Nc2ccc(C(=O)N3CCOCC3)cc2)C1 (stereo not drawn) | -3.2 | 17.5 | 1.7 | / | -9.8 | 3.2 | /
C/C(=N/NC(=O)CN1CCN(Cc2ccccc2)CC1)c1ccc([N+](=O)[O-])cc1 | -1.5 | 11.1 | 7.0 | 15.0 | 17.1 | 4.7 | /
Oc1ccccc1Cn1c(-c2ccccc2O)nc2ccccc21 | 3.4 | 3.4 | 52.4* | 31.0 | -5.8 | 34.8 | 21.8
Cc1cc(=O)[nH]c2c1c(C)nn2-c1ccccc1 | -1.0 | -7.9 | 3.9 | 14.2 | 2.5 | -9.1 | /
Cc1ccccc1Nc1nc(Nc2ccccc2C)nc(SC2=NCCS2)n1 | 0.8 | 33.1 | 42.0* | -6.6 | -0.7 | 30.6 | 45.2*
Clc1ccc2c(c1)C(N1CCNCC1)Cc1ccccc1S2 (stereo not drawn) | -0.5 | 3.6 | 47.8* | 7.7 | 23.9 | 22.0 | -39.5
Cc1cc(C)c(C(=O)CSc2nnc(C)c(=O)[nH]2)cc1C | 0.3 | 6.0 | 12.1 | -1.5 | 18.1 | 6.4 | /
COc1ccc(Cl)cc1NS(=O)(=O)c1cccc(C(=O)NCC(c2ccco2)N(C)C)c1 (stereo not drawn) | -3.4 | 9.3 | 9.3 | 8.2 | 12.2 | 13.0 | /
CC1(C)CC2CC(C)(CN2C(=O)NC(=O)c2ccccc2)C1 (stereo not drawn) | -1.4 | 18.7 | 17.4 | 26.7 | -12.7 | 17.0 | /
CCN(CC)C(=O)N1CCN(S(=O)(=O)c2c(C)cc(C)cc2C)CC1 | -1.8 | 37.9 | 40.4* | 7.7 | 13.7 | 28.3 | 23.9
CCCCCCn1cnc2c(oc3nc4c(cc32)CCCC4)c1=O | -3.0 | 10.9 | 43.2* | 34.7 | 17.9 | 8.5 | -2.2
COc1ccc(S(=O)(=O)NCC2CCCO2)cc1NC(=O)c1ccc(Cl)cc1 (stereo not drawn) | -4.4 | 11.3 | 6.0 | / | 8.9 | 20.5 | /
COc1ccc(NC(=S)NNC(=O)COc2ccc(Cl)cc2Cl)cc1 | -0.4 | 41.5 | 46.6* | 5.0 | 24.7 | 29.9 | -12.7
Cc1cc(C)c(NC(=S)NCCCSC2CCCCC2)c(C)c1 | 3.9 | 18.2 | 42.3* | 1.7 | 10.7 | 34.5 | 26.6
COc1ccc(Nc2nccc(N(C)C)c2C#N)cc1 | -2.8 | -5.7 | 54.6* | -5.0 | 6.6 | 3.9 | -5.8
C=CCn1c(SCC(N)=O)nnc1-c1cccc(Br)c1 | -6.8 | 2.5 | -10.2 | -5.5 | 0.3 | -6.0 | /
CC1(C)c2[nH]c3ccccc3c2C[C@@H]2C(=O)N(Cc3ccccc3F)C(=O)N21 | -2.0 | 27.2 | 40.6* | / | 20.8 | 36.5 | 25.6
Cc1ccc(OCCCOc2cccc3cccnc23)cc1C | -5.1 | 48.8 | 34.8 | 16.5 | 22.5 | 39.8 | /
O=C(C1CCCN(S(=O)(=O)c2ccc(Cl)cc2)C1)N(Cc1cccs1)C1CC1 (stereo not drawn) | -7.0 | 36.6 | 43.4* | 13.1 | -2.1 | 36.0 | -4.5
COc1cc(/C=C(\C#N)C(=O)Nc2cccc3ncccc23)cc(OC)c1OC | 1.0 | 47.2 | 42.0* | 34.3 | -0.9 | 39.4 | -19.0
O=C1C=C(Nc2ccc(Cl)cc2)CC(c2ccc(Cl)cc2)C1 (stereo not drawn) | -2.7 | 28.0 | 42.3* | -0.1 | 9.1 | 26.1 | 22.4
SMILES | V-ATPase pHluor | tim23-1 inh | TIM10 inh | NALP1 inh | NLRP3 yeast inh | tim10-1 inh | tim10 confirm
Cc1occc(=O)c1OCc1ccccc1 | -1.0 | -5.8 | 93.9* | 27.5 | -8.1 | -10.8 | 0.2
CCCCCCC(=O)NNC(=O)c1c(O)c2ccccc2n(CCC)c1=O | -3.2 | 4.2 | 45.6* | -9.8 | 41.7 | 3.4 | -12.1
Cc1ccc(/C=C2/NC(=O)N(Cc3ccccc3F)C2=O)s1 | 0.9 | -19.0 | 0.3 | 19.4 | -1.0 | 12.9 | /
N#CC1(NC(=O)CSc2nnc3n2CCCCC3)CCCCC1 | -1.5 | -4.6 | 80.9* | / | 13.4 | -2.5 | 7.0
CCCCc1nc(SCC(=O)N2CCCC2)c2c(=O)n(C)c(=O)n(C)c2n1 | 1.2 | 16.9 | -11.7 | 6.9 | 10.3 | -0.1 | /
CC(OC(=O)CCNS(=O)(=O)c1ccc(Cl)cc1)C(=O)N(C)Cc1ccccc1 (stereo not drawn) | 0.6 | / | / | / | / | / | /
COCC(=O)N1CCC(n2nccc2NC(=O)c2ccccc2OC)CC1 | 0.3 | 14.6 | 2.0 | -3.1 | 14.7 | 17.5 | /
CC(=O)c1ccc2c(c1)N(CCCN1CCC(CCO)CC1)c1ccccc1S2 | -6.0 | -32.0 | 8.6 | / | 11.7 | -11.1 | /
CC(C)(C)C(=O)OCc1nc(-c2ccc(F)cc2)cs1 | 7.3 | 31.5 | 40.9* | -0.4 | 9.1 | 38.0 | 39.1*
CCOC(=O)c1c(N=CN(C)C)c2cc([N+](=O)[O-])cnc2n1C | 3.0 | 1.5 | -11.4 | -10.9 | 12.5 | -9.6 | /
CCCN1Cc2cccc(C(=O)N3CCN(c4ccc(F)cc4)CC3)c2C1=O | 2.1 | 6.5 | 7.8 | 13.7 | 5.2 | 10.5 | /
CN(CC(=O)NCc1ccco1)CC(=O)Nc1cc(S(C)(=O)=O)ccc1Cl | 0.6 | 6.7 | -4.1 | / | 9.9 | 3.3 | /
Cc1cc(C)nc(-n2nc(C)cc2NC(=O)c2cccc(S(=O)(=O)N(C)C)c2)n1 | / | -1.6 | -6.7 | 3.5 | 18.6 | 5.0 | /
Oc1cc(OCc2ccccc2)ccc1-c1[nH]ncc1-c1ccccc1 | -2.5 | 30.1 | 49.9* | 10.6 | 29.3 | -25.2 | 45.9*
NCC1C2CCC(O2)C1CO (stereo not drawn) | -0.8 | / | / | / | / | / | /
O=C(CSCc1ccc(Cl)cc1)Nc1ccc(S(=O)(=O)N2CCOCC2)cc1 | 0.8 | 24.5 | 42.7* | 32.4 | 2.0 | 13.0 | -7.0
CN1C[C@@H]2[C@@H]3C(=O)N(Cc4ccccc4)C(=O)[C@@H]3[C@](Cc3ccccc3)(C1=O)N2C(=O)c1ccc(Br)cc1 | -5.6 | / | / | / | / | / | /
O=c1ccn(C2CCCO2)c(=O)[nH]1 (stereo not drawn) | 3.1 | / | / | / | / | / | /
Cc1ccc(C)c(Sc2ccc(S(=O)(=O)Nc3ccc(C(=O)O)cc3)cc2)c1 | 2.2 | 7.1 | 10.3 | / | 16.2 | -6.8 | /
